The subject of experiment [1] is Plasmodium falciparum Sir2 (PF13_0152, Sir2A). Nature of the experiment: Plasmodium falciparum Sir2A binding compounds – biochemical, small-molecule microarray, 635 nm fluorescence, primary screen (AID 1098).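 Note: score merges spot fluorescence intensity with its signal-to-noise ratio.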 Conditions: fluorescence 635 nm, higher = more signal.
Experiment [2] can be described thus: probe aDKK1 binding to arrayed compounds – biochemical, biotinylated probe, 635/667 nm fluorescence, primary screen (AID 1099).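 Note: score merges 667nm spot fluorescence with signal to noise across triplicate slides.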 Conditions: small-molecule microarray, higher = more signal.
The nature of experiment [3]: probe aCHRDL2 binding to arrayed compounds – biochemical, biotinylated probe, 635/667 nm fluorescence, primary screen (AID 1100). Particulars: small-molecule microarray, higher = more signal.
Experiment [4] is described as follows: change in splice reporter luminescence, either direction, cell-based, HEK293, spliceosome inhibition project, primary screen (AID 1101).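 Note: HEK293 cells carrying a splicing-competent luciferase reporter gene; test concentration not given here.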 Conditions: HEK293 splicing luciferase reporter, 24 h, higher = more signal, called active from +8 up or from −8 down. On the technique in general: A reporter such as luciferase makes a cellular process visible.
Experiment [5] has as its target Fibroblast growth factor 10 (Homo sapiens) (UniProt O15520). The experiment in a line: compounds binding fibroblast growth factor 10 – biochemical, small-molecule microarray, 635 nm fluorescence, primary screen (AID 1102). Particulars: FGF10 binding, fluorescence 635 nm, higher = more signal.
The subject of experiment [6] is glycogen synthase kinase-3 (GSK3A per assay name; protocol says GSK3B). The experiment in a line: compounds binding glycogen synthase kinase-3 – biochemical, small-molecule microarray, 635 nm fluorescence, GSK3A, primary screen (AID 1103). Note: the record names both GSK3A and GSK3B. Particulars: fluorescence 635 nm, higher = more signal.
The target of experiment [7] is Epidermal growth factor receptor (Homo sapiens) (UniProt P00533). The experiment in a line: compounds binding epidermal growth factor receptor – biochemical, small-molecule microarray, 635 nm fluorescence, primary screen (AID 1104).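 Note: score merges 667 nm emission intensity with spot signal to noise over triplicate slides.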 Particulars: EGFR binding, higher = more signal.
Epidermal growth factor receptor (Homo sapiens), sequence (P00533 whole entry, looked up): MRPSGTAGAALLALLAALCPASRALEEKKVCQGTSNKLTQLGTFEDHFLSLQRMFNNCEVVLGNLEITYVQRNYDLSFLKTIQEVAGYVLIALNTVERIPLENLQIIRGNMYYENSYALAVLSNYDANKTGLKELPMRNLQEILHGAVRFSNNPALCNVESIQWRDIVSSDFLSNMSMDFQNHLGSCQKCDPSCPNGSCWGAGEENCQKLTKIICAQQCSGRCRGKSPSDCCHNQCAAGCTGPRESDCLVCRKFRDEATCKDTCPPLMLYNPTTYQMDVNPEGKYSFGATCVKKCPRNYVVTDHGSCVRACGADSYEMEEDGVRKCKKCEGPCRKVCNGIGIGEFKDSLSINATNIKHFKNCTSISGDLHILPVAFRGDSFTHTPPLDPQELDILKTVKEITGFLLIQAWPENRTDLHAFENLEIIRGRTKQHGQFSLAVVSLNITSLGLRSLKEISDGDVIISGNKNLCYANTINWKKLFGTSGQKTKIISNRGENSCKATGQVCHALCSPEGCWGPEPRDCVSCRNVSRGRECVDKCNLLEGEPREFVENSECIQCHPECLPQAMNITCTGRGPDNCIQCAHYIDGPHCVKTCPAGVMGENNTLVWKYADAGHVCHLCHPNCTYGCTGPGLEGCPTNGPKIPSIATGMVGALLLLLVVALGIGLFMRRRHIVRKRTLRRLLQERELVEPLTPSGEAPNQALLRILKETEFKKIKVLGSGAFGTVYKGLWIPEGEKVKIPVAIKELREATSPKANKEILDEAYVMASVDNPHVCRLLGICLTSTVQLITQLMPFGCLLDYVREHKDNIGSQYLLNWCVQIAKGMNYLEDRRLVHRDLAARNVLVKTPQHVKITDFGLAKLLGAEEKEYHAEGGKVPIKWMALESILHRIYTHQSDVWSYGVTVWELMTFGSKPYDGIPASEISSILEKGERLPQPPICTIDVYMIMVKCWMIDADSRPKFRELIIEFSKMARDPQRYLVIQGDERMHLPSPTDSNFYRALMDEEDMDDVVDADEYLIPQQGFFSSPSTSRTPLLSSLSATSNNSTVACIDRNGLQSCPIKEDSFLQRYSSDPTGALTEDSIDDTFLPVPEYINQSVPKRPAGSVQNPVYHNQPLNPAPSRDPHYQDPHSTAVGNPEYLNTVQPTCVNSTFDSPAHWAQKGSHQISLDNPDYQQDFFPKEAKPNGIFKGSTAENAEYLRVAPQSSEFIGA
Experiment [8] has as its target Follistatin-related protein 3 (Homo sapiens) (UniProt O95633). The experiment in a line: compounds binding follistatin-related protein 3 – biochemical, small-molecule microarray, 635 nm fluorescence, primary screen (AID 1105).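 Note: score merges emission near 667 nm and signal to noise per printed spot across three slides.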 Particulars: FSTL3 binding, higher = more signal.
The target of experiment [9] is Dickkopf-related protein 1 (Homo sapiens) (UniProt O94907). The experiment in a line: small molecules binding DKK1 protein – biochemical, small-molecule microarray, 635 nm fluorescence scan, primary screen (AID 1106).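 Note: score merges emission near 667 nm with signal to noise over three replicate slides.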 Conditions: higher = more signal.
Dickkopf-related protein 1 (Homo sapiens), sequence (O94907 whole entry, looked up): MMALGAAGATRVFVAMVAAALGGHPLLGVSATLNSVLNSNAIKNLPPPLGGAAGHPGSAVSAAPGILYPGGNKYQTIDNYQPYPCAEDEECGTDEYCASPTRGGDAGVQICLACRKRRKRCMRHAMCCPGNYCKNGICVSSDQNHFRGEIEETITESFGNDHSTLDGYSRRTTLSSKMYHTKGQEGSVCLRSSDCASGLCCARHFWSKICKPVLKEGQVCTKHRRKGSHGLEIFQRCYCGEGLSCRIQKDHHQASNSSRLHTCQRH
The subject of experiment [10] is Inhibin beta A chain (activin A). The experiment in a line: small molecules binding activin A – biochemical, small-molecule microarray, 635 nm fluorescence scan, primary screen (AID 1107).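 Note: mouse activin A protein probed at 4.33 µg/mL on printed slides; score merges bound-protein fluorescence near 667 nm with spot signal-to-noise.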 Conditions: INHBA, higher = more signal.
The subject of experiment [11] is Human papillomavirus type 1a protein E7 (residues 44-93). Nature of the experiment: small molecules binding HPV E7 44-93 – biochemical, small-molecule microarray, residues 44-93, 635 nm fluorescence, primary screen (AID 1108).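 Note: E7 fragment applied at 1 µg/mL in TBST for 1 h at 4 C; score combines spot fluorescence with its signal to noise ratio.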 Conditions: fluorescence 635 nm, higher = more signal.
The nature of experiment [12]: hepatitis C replication reporter changes, two-sided – Huh7 cells, luciferase reporter, HCV replication inhibitor project, primary screen (AID 1109).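 Note: huh7 hepatoma cells harbouring a luciferase neomycin HCV replicon reporter; luciferase luminescence as measure of HCV replicon replication; test concentration not given here.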 Particulars: Huh7 HCV replicon luciferase reporter, 48 h; higher = more signal.
The target in experiment [13] is Left-right determination factor 2 (Homo sapiens) (UniProt O00292). The experiment in a line: small molecules binding LEFTY2 protein – biochemical, small-molecule microarray, 635 nm fluorescence scan, primary screen (AID 1110). Particulars: higher = more signal.
Left-right determination factor 2 (Homo sapiens), sequence (O00292 whole entry, looked up): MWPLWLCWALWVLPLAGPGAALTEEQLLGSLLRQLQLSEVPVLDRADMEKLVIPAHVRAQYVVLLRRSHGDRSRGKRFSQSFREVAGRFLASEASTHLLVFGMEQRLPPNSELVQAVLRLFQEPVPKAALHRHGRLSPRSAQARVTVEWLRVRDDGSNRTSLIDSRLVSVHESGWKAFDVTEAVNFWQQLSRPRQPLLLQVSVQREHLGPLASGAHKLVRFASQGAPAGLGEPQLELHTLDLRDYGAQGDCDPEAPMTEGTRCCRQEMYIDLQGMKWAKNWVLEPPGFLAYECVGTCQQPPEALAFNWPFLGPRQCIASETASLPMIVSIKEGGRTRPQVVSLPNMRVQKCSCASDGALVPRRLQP
Experiment [14] has as its target Calmodulin-1 (Homo sapiens) (UniProt P0DP23). The experiment in a line: small molecules binding calmodulin-1 with EGTA – biochemical, small-molecule microarray, Cy5-labelled CALM1, profiling panel (AID 1111).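 Note: labelled calmodulin applied in Tris saline Tween buffer holding calcium plus EGTA and DTT.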 Conditions: Cy5-CALM1 binding fluorescence, higher = more signal.
Experiment [15] shares this target. Nature of the experiment: small molecules binding Ca-loaded calmodulin-1 – biochemical, small-molecule microarray, Cy5-labelled CALM1, plus calcium, artefact control for SMM control-protein annotation, profiling panel (AID 1112).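 Note: score merges spot fluorescence with signal to noise from triplicate slides.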 Conditions: Cy5-CALM1 binding fluorescence, higher = more signal.
Experiment [16] in a line: probe aWnt5a binding to arrayed compounds – biochemical, biotinylated probe, 635/667 nm fluorescence, primary screen (AID 1113).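 Note: score merges 667 nm fluorescence intensity with signal-to-noise per printed feature.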 Conditions: small-molecule microarray, higher = more signal.
Experiment [17] is described as follows: probe aShh binding to arrayed compounds – biochemical, biotinylated probe, 635/667 nm fluorescence, primary screen (AID 1114).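 Note: probe is biotin-labelled aShh protein from a stem cell growth factor screen; measures binding of labelled protein to compounds printed on the slide; score merges feature fluorescence at 667 nm with signal-to-noise.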 Particulars: small-molecule microarray, higher = more signal.
A short description of experiment [18]: probe aNog binding to arrayed compounds – biochemical, biotinylated probe, 635/667 nm fluorescence, primary screen (AID 1115).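 Note: probe is biotinylated aNog protein used at 0.15 µg/mL for 1 h at 4 C; z-score combines 667 nm fluorescence of each spot with its signal to noise.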 Particulars: small-molecule microarray, higher = more signal.
The target in experiment [19] is Torsin-1A-interacting protein 1 (Homo sapiens) (UniProt Q5JTV8). The experiment in a line: compound microarray binding of lysate hLAP1 – cell lysate, small-molecule microarray, COS7 lysate, 635/667 nm fluorescence, primary screen (AID 1116). Particulars: 635 nm fluorescence, higher = more signal.
Torsin-1A-interacting protein 1 (Homo sapiens), sequence (Q5JTV8 whole entry, looked up): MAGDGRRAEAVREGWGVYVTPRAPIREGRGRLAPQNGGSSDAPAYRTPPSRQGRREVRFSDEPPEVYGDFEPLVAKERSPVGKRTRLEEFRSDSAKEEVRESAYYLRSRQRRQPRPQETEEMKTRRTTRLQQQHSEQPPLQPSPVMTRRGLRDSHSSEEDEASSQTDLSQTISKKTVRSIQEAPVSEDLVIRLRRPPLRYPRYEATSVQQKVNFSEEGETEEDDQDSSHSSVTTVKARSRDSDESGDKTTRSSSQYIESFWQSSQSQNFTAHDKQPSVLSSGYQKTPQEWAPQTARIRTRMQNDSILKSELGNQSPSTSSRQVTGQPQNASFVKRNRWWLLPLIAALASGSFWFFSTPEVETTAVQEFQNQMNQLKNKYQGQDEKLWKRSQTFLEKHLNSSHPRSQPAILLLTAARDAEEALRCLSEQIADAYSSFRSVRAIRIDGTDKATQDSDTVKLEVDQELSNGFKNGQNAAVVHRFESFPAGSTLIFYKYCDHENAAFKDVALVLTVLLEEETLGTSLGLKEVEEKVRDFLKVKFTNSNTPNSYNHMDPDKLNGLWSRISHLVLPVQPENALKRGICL
In experiment [20] the target is Alpha-bungarotoxin (Bungarus multicinctus) (UniProt P60615). The experiment in a line: compounds binding labelled alpha-BTX control protein – biochemical, small-molecule microarray, Alexa647 label, 635/667 nm fluorescence, artefact control for SMM control protein annotation, profiling panel (AID 1117). Particulars: alpha-BTX-A647 binding fluorescence, higher = more signal.
Alpha-bungarotoxin (Bungarus multicinctus), sequence (P60615 whole entry, looked up): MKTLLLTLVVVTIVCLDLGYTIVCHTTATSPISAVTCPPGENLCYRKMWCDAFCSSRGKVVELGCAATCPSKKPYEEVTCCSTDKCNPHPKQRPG

Drawing on PubChem BioAssay, this text covers composite z-score and z-score for five compounds.

Active and inactive are the calls of the source.

Fibroblast growth factor 10 (Homo sapiens), sequence (O15520 whole entry, looked up): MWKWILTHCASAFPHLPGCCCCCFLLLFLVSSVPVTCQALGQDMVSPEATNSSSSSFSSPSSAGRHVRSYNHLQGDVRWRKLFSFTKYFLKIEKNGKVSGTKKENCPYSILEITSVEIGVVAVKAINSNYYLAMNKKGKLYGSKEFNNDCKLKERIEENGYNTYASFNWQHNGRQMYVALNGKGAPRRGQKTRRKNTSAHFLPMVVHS
Follistatin-related protein 3 (Homo sapiens), sequence (O95633 whole entry, looked up): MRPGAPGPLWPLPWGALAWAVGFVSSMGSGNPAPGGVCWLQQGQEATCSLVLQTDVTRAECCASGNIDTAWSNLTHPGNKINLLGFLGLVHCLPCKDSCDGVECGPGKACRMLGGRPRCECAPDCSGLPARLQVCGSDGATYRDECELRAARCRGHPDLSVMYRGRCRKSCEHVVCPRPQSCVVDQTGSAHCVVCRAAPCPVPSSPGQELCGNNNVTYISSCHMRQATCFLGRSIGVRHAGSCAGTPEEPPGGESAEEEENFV

`C=CCC(OC(C)=O)[C@@H]1[C@@H](N(Cc2ccc(-c3cccc(C(F)(F)F)c3)o2)C(=O)c2ccc(C)cc2)c2cc(OCCCO)ccc2N1C(=O)c1ccc2ccccc2c1` (stereo not given in full): the composite z-score in experiment [1] is 0.178; in experiment [2], -0.149; in [3], 0.155; in [5] it was 0.298; in experiment [6] it was -0.461; in experiment [7], -0.0161. In addition, the composite z-score is 0.443 in [8]; 0.217 in experiment [9]; 1.01 in experiment [10]; -0.191 in [11]; -0.0584 in experiment [13]; -0.287 in experiment [14]. Moreover, the composite z-score in [15] is -0.208; in experiment [16] it was 0.0433; in experiment [17] it was -0.221; in experiment [18], -0.347; in [19], -0.048; in experiment [20], -0.0213. Besides, the z-score in experiment [4] was -0.619 (inactive); in experiment [12], -0.471.

On to `COc1cc(OC)c(C(O)C2C=CC3C(=O)N(c4ccccc4)C(=O)C3N2Nc2ccccc2)cc1Br` (stereo not given), for which the composite z-score in experiment [1] is 1.53; in experiment [2], 0.184; in experiment [3] it was 0.612; in experiment [5] it was 0.247; in [6], 0.176; in [7], -0.487. For the same compound, the composite z-score in [8] is 0.39; in [9] it was -0.386; in [10], 0.791; in [11] it was 1.4; in [13], -0.263; in experiment [14] it was 1.02. The composite z-score in experiment [15] was 0.285; in [16], -0.0346; in experiment [17], -0.138; in [18], -0.0604; in experiment [19] it was 0.474; in [20], 0.665. Also, the z-score in [4] is 0.528 (inactive); in [12], -0.801.

For `COCCOC(=O)N1C(=O)[C@@]2(c3cc(C#CCC(C(=O)OC)C(=O)OC)ccc31)[C@H](C(=O)N1CCc3cc(OC)c(OC)cc3C1)[C@H]1C(=O)O[C@H](c3ccccc3)[C@H](c3ccccc3)N1[C@@H]2c1ccc(OCCO)cc1`, the composite z-score in [1] was determined as 1.37; in [2] it was 0.0202; in [3] it was 0.0313; in [5] it was 1.24; in experiment [6], 1.31; in [7] it was 0.936. The composite z-score in experiment [8] amounted to 1.3; in experiment [9], 0.943; in [10], 0.541; in [11] it was 1.39; in experiment [13] it was 0.608; in [14] it was 0.756. For the same compound, the composite z-score in experiment [15] was -0.551; in [16], -0.006; in [17], -0.1; in experiment [18] it was -0.103; in [19] it was 0.0568; in experiment [20], 2.16. Further, the z-score in [4] is 0.382 (inactive); in [12] it was -0.45.

Take `CN(C)C(=O)[C@]1(CCS(=O)(=O)c2ccccc2)N=C(c2ccc(OCCCO)cc2)O[C@@H]1c1ccccc1N=[N+]=[N-]`: the composite z-score in experiment [1] was 1.78; in [2], 0.774; in [3] it was 0.923; in [5] it was 1.42; in [6], 0.581; in [7] it was 0.564. The composite z-score was determined as 1.45 in experiment [8]; 0.553 in experiment [9]; 1.33 in experiment [10]; 1.5 in experiment [11]; 0.814 in [13]; 1.79 in experiment [14]. In addition, the composite z-score was 0.291 in [15]; 0.119 in experiment [16]; 0.254 in [17]; 1.9 in experiment [18]; 2.28 in [19]; 1 in experiment [20]. The z-score in [4] is -2.08 (inactive); in experiment [12], 0.0131.

With `[N-]=[N+]=NCc1ccccc1C[C@@]1(C(=O)NCc2ccccc2)N=C(c2ccc(OCCCO)cc2)O[C@@H]1c1ccccc1N=[N+]=[N-]`, the composite z-score in experiment [1] is -0.108; in experiment [2] it was 0.559; in [3], 1.13; in experiment [5] it was 0.894; in experiment [6], 1.21; in experiment [7], -0.475. The composite z-score in [8] was -0.206; in experiment [9], -0.666; in experiment [10], 0.376; in experiment [11], 1.41; in experiment [13], -0.346; in [14], 1.31. Further, the composite z-score came out at 0.845 in experiment [15]; 0.0839 in [16]; 0.108 in experiment [17]; 1.29 in experiment [18]; 1.45 in experiment [19]; 0.937 in experiment [20]. The z-score in [4] is -0.758 (inactive); in [12], -2.26.
